From PubChem BioAssay
Pf apPOL inh = Pf-apPOL inhibitors, biochemical, fluorescence; AID 1794808, 2022; 210,000 compounds, 0.25% hits; Recombinant Pf-apPOL, molecular beacon fluorescence, 1.5 h; inhibition, % at 10 µM
mHTT-CaM PPI inh = mutant huntingtin-calmodulin interaction inhibitors – biochemical, AlphaScreen, primary screen; AID 1671202, 2021; 190,000 compounds, 3.6% hits; AlphaScreen His-mHTT/GST-CaM binding, luminescence; inhibition, % at 15 µM;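 further: 0% = both proteins with DMSO and 100% = one protein alone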
* hit, by the source's call. Sampled rows, rich in hits. Any-hit rate of the full collection: about 3.5%. No stated cut-off is given here; in the data, active means inhibition above about 50%; inactive means the rest.

`Cc1onc(-c2c(Cl)cccc2Cl)c1C(=O)Nc1ccc(F)c([N+](=O)[O-])c1` gave Pf apPOL inh 42 and mHTT-CaM PPI inh 63*.
Screening O=C(c1ccccc1)N1CCC(CCNS(=O)(=O)c2ccc(F)cc2F)CC1 returned Pf apPOL inh 3 and mHTT-CaM PPI inh 50*.
For CCOc1cccc(C2CC(c3cccc(OC)c3)=NC3(CCN(C)CC3)N2)c1O (centres undefined) the results were Pf apPOL inh 4 and mHTT-CaM PPI inh 35.
Screening COc1ccc(NCc2ccc(OC)c(OC)c2)cc1 returned Pf apPOL inh 10 and mHTT-CaM PPI inh 11.
Screening Cc1ccc(NC2=C(N3CCCCC3)C(=O)c3ccccc3C2=O)cc1 returned Pf apPOL inh 5 and mHTT-CaM PPI inh 68*.
For COc1ccc(N2C=C(C#N)S(=O)(=O)c3ccc(F)cc32)c(C)c1 the results were Pf apPOL inh 2 and mHTT-CaM PPI inh -5.
O=C1Nc2ccccc2OC1C(=O)N1CCCC1 (centres undefined) was read as Pf apPOL inh -4 and mHTT-CaM PPI inh 0.
For CCCc1cc2c(=O)c(-c3ccc4c(c3)OCCCO4)c(C)oc2cc1OC the results were Pf apPOL inh -3 and mHTT-CaM PPI inh 0.
`CN1CCN(c2nc(C(=O)N3CCCC3)cs2)CC1` gave Pf apPOL inh 1 and mHTT-CaM PPI inh -5.
CN(CCCNC(=O)C1(n2cccc2)CCCCC1)Cc1ccccc1 was read as Pf apPOL inh -16 and mHTT-CaM PPI inh 27.
Cc1ccc(C)c2sc(N(C)CC(=O)O)nc12 was read as Pf apPOL inh -2 and mHTT-CaM PPI inh 0.
For CC(CCc1ccccc1)NC(=O)Cc1ccc(Cl)cc1 (centres undefined) the results were Pf apPOL inh 4 and mHTT-CaM PPI inh -4.
Screening O=[N+]([O-])c1cccnc1N1CCOCC1 returned Pf apPOL inh -8 and mHTT-CaM PPI inh -6.
Screening Cc1cccnc1NC(c1ccc([N+](=O)[O-])cc1)c1ccc2cccnc2c1O (centres undefined) returned Pf apPOL inh -253 and mHTT-CaM PPI inh 100*.
N#CC1=C(N)Oc2cc(O)ccc2C1c1ccc(Br)cc1 (centres undefined) was read as Pf apPOL inh -13 and mHTT-CaM PPI inh 27.
Screening Cc1cc(NS(=O)(=O)c2ccc(N/C=C/C(=O)c3cccs3)cc2)nc(C)n1 returned Pf apPOL inh -14 and mHTT-CaM PPI inh 30.
Screening COCCCNC(=O)C1CCN(c2ncccc2-c2nc(-c3cccc(F)c3)no2)CC1 returned Pf apPOL inh -4 and mHTT-CaM PPI inh -4.
`Cc1ccc(S(=O)(=O)N(/C=C2\Sc3ccccc3C2=O)c2ccc([N+](=O)[O-])cc2)cc1` gave Pf apPOL inh -2 and mHTT-CaM PPI inh 60*.
For CCCN1C(=O)Cc2ccccc2C1C(=O)NCc1ccccc1C (centres undefined) the results were Pf apPOL inh -3 and mHTT-CaM PPI inh 0.
Screening Cc1ccc(NC(=O)C2(C)Oc3cccnc3NC2=O)c(C)c1 (centres undefined) returned Pf apPOL inh -7 and mHTT-CaM PPI inh 0.
For CCCCCNC(=O)C1CCCN(c2nccnc2Oc2ccccc2)C1 (centres undefined) the results were Pf apPOL inh -7 and mHTT-CaM PPI inh -4.
Screening O=C(c1ccccc1Cl)N1CCC(CCOc2cccnc2)CC1 returned Pf apPOL inh -2 and mHTT-CaM PPI inh 4.
Screening COc1cccc(C2=NC3(CCN(C)CC3)NC(c3cccc(OC)c3O)C2)c1 (centres undefined) returned Pf apPOL inh -1 and mHTT-CaM PPI inh 25.
Screening CC1=NN(c2ccccc2)C(=O)/C1=C/c1ccc(-c2ccccc2Cl)o1 returned Pf apPOL inh -2 and mHTT-CaM PPI inh 8.
For S=c1[nH]nc(-c2ccncc2)n1/N=C/C=C/c1ccco1 the results were mHTT-CaM PPI inh inactive.
`CC(=O)Nc1nonc1N1C(=N)S/C(=C\c2ccc(-c3ccc(F)cc3)o2)C1=O` gave Pf apPOL inh -3 and mHTT-CaM PPI inh 62*.
For COCCn1c(CC2CCN(C(=O)Cc3cccc(C)c3)C2)nc2cccnc21 (centres undefined) the results were Pf apPOL inh -2 and mHTT-CaM PPI inh 5.
`O=C(CSc1nccn1-c1ccc([N+](=O)[O-])cc1)Nc1cc(C(F)(F)F)ccc1Cl` gave Pf apPOL inh -8 and mHTT-CaM PPI inh 51*.
`COc1ccc(-c2nc3ccccc3[nH]2)cc1` gave Pf apPOL inh -4 and mHTT-CaM PPI inh 10.
CC1CCCN(S(=O)(=O)c2ccc3[nH]c4c(c3c2)CCCC4)C1 (centres undefined) was read as Pf apPOL inh 0 and mHTT-CaM PPI inh 63*.
COc1ccc(C)cc1NS(=O)(=O)CC(C)C was read as Pf apPOL inh -4 and mHTT-CaM PPI inh 6.
`Cc1ccc(=O)n(Cc2ccc(Cl)c(Cl)c2)n1` gave Pf apPOL inh -10.
For CCCc1cc(-c2oncc2-c2ccc3c(c2)OCCO3)c(O)cc1OC the results were Pf apPOL inh 3 and mHTT-CaM PPI inh 63*.
Screening COc1ccc(NCc2ccc(Cl)cc2Cl)cc1OC returned Pf apPOL inh -4 and mHTT-CaM PPI inh 45.
For Brc1ccc(CNc2cc3c(cc2Br)OCCO3)cc1 the results were Pf apPOL inh -13 and mHTT-CaM PPI inh 79*.
CCc1ccc(OCC(=O)Nc2cc(C)c(Cl)cc2OC)cc1 was read as Pf apPOL inh -2 and mHTT-CaM PPI inh -26.
`NCCC(Cc1ccccc1)c1ccco1` (centres undefined) gave Pf apPOL inh -1 and mHTT-CaM PPI inh 5.
CCN(C)C(=O)C1CN(C(=O)c2ccccc2)CC1c1ccccc1 (centres undefined) was read as Pf apPOL inh 2 and mHTT-CaM PPI inh 6.
For Cc1cc(C)cc(NC(=O)Cn2[nH]c3c(cnc4ccc(F)cc43)c2=O)c1 the results were Pf apPOL inh 2 and mHTT-CaM PPI inh -9.
`COc1ccccc1Cc1noc(-c2ccc([N+](=O)[O-])cc2)n1` gave Pf apPOL inh -2 and mHTT-CaM PPI inh 9.
Cc1ccc(NC(=O)C2CCN(c3cc(Br)ccc3C)C2=O)cc1C (centres undefined) was read as Pf apPOL inh 4 and mHTT-CaM PPI inh 74*.
For O=C1c2[nH]nc(-c3ccccc3)c2C(c2cccc([N+](=O)[O-])c2)N1c1ccccc1 (centres undefined) the results were Pf apPOL inh 28 and mHTT-CaM PPI inh 28.
`COc1cccc(CN2CCc3nc(N4CCN(C)CC4)ncc3C2)c1` gave Pf apPOL inh -3 and mHTT-CaM PPI inh 29.
Screening Cc1ccsc1CCNS(=O)(=O)c1ccc2[nH]c3c(c2c1)CCCC3 returned Pf apPOL inh -1 and mHTT-CaM PPI inh 62*.
Screening O=C1/C(=C/c2cccs2)CC/C1=C\c1cccs1 returned Pf apPOL inh -4 and mHTT-CaM PPI inh 23.
Screening CCOc1ccc(CN2CCC(C(=O)NCCc3ccccc3)CC2)cc1 returned Pf apPOL inh 8 and mHTT-CaM PPI inh -1.
`CCCC1(C)N=C(c2ccc(Cl)cc2)CC(c2cccc(OC)c2O)N1` (centres undefined) gave Pf apPOL inh -7 and mHTT-CaM PPI inh 88*.
For CC(=O)C(C=Nc1cc(C)c(O)c(Cl)c1)=C(C)O the results were Pf apPOL inh -2.
